Data reported in PubChem BioAssay (NCATS).
Inconclusive results are not listed. Calls of active or inactive are those of the source. Unless noted, the call rests on the fitted dose curve; in most records, active means well fitted curve in the direction sought with a large enough effect; inconclusive means small, poorly fitted or top-dose-only effect, or another doubt; inactive means no such curve, though single readings can be large; an effect the other way counts as inactive or inconclusive.

Legend:
[1] = target: Luciferin 4-monooxygenase (Photinus pyralis) (UniProt P08659); test: Biochemical firefly luciferase enzyme assay for NPC (AID 624030);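 further: purified P. pyralis luciferase at 10 nM with luciferin and ATP substrate; nearly all actives have a fitted effect of over 70% in size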
Chain of Luciferin 4-monooxygenase (Photinus pyralis) (P08659 whole entry, looked up): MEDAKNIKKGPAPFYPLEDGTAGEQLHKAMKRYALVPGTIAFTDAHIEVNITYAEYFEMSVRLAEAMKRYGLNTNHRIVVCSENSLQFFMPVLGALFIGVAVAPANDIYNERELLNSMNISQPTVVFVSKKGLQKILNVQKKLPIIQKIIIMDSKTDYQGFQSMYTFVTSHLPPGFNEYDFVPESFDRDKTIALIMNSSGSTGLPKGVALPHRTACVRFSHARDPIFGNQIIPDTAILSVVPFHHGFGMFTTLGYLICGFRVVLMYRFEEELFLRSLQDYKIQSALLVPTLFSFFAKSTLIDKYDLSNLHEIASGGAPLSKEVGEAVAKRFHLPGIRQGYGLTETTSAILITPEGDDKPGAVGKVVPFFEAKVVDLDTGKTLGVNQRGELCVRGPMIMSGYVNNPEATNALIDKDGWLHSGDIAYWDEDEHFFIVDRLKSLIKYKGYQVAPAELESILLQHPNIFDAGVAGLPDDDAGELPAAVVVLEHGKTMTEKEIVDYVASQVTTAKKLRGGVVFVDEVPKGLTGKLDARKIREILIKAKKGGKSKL
In short: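 Counter-screen for direct inhibition of the luciferase enzyme by approved-drug library compounds, run at 10 nM enzyme in 50 mM Tris acetate (final). Luminescence was read within 5 min of enzyme-buffer addition and normalized to PTC124 versus DMSO (0%).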

[2] = S16 Schwann cell viability assay (CellTiter-Glo assay) (AID 624031); further: potency means the concentration at half of the fitted maximal effect; nearly all actives have a fitted effect of over 70% in size
In short: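 Luminescent ATP read-out (CellTiter-Glo) after 24 h compound exposure of native S16 rat Schwann cells at 37 °C. Signals were normalized between cell-free wells and DMSO-treated cells, set as 0% activity.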

[3] = S16 Schwann cell PMP22 intronic element firefly luciferase assay (AID 624032); further: potency means the concentration at half of the fitted maximal effect; nearly all actives have a fitted effect of over 30% in size
In short: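 Rat S16 Schwann cells stably carrying a PMP22 intronic element-driven Fluc reporter were seeded overnight, then exposed to compounds for 24 h at 37 °C. Luminescence was normalized to PTC124 (positive control) and DMSO (0% activity).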

7G8 = test: qHTS profiling for inhibitors of Plasmodium falciparum proliferation (AID 504749); further: potency means the concentration at half of the fitted maximal effect; nearly all actives have a fitted effect of over 60% in size; conditions: P. falciparum in erythrocytes, SYBR Green DNA, 72 h; series mostly up to 12.8 µM
In short: (§1)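 Fluorescence of SYBR Green-bound parasite DNA, read at 485/535 nm, served as the growth measure. Infected erythrocytes were cultured with compound 72 h; artemisinin (0.29 uM) and DMSO wells defined the normalization range.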

AA1029 = test: as above; conditions: P. falciparum in erythrocytes, SYBR Green DNA, 72 h; series mostly up to 12.8 µM
In short: as §1

CP260 = test: as above; conditions: P. falciparum in erythrocytes, SYBR Green DNA, 72 h; series mostly up to 12.8 µM
In short: as §1

CP268 = test: as above; conditions: P. falciparum in erythrocytes, SYBR Green DNA, 72 h; series mostly up to 12.8 µM
In short: as §1

CP297 = test: as above; conditions: P. falciparum in erythrocytes, SYBR Green DNA, 72 h; series mostly up to 12.8 µM
In short: as §1

CP315 = test: as above; conditions: P. falciparum in erythrocytes, SYBR Green DNA, 72 h; series mostly up to 12.8 µM
In short: as §1

DIV14 = test: as above; conditions: P. falciparum in erythrocytes, SYBR Green DNA, 72 h; series mostly up to 12.8 µM
In short: as §1

DIV17 = test: as above; conditions: P. falciparum in erythrocytes, SYBR Green DNA, 72 h; series mostly up to 12.8 µM
In short: as §1

ICS = test: as above; conditions: P. falciparum in erythrocytes, SYBR Green DNA, 72 h; series mostly up to 12.8 µM
In short: as §1

JCK = test: as above; conditions: P. falciparum in erythrocytes, SYBR Green DNA, 72 h; series mostly up to 12.8 µM
In short: as §1

TAB165 = test: as above; conditions: P. falciparum in erythrocytes, SYBR Green DNA, 72 h; series mostly up to 12.8 µM
In short: as §1

W2 = test: as above; conditions: P. falciparum in erythrocytes, SYBR Green DNA, 72 h; series mostly up to 12.8 µM
In short: as §1

[4] = target: Guanine nucleotide-binding protein G(i) subunit alpha-1 (Homo sapiens) (UniProt P63096); test: qHTS Assay for Inhibitors of RGS12 GoLoco Motif Activity (Green Fluorophore) (AID 879);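 further: negative values mean loss of peptide binding seen as reduced polarization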
Chain of Guanine nucleotide-binding protein G(i) subunit alpha-1 (Homo sapiens) (P63096 whole entry, looked up): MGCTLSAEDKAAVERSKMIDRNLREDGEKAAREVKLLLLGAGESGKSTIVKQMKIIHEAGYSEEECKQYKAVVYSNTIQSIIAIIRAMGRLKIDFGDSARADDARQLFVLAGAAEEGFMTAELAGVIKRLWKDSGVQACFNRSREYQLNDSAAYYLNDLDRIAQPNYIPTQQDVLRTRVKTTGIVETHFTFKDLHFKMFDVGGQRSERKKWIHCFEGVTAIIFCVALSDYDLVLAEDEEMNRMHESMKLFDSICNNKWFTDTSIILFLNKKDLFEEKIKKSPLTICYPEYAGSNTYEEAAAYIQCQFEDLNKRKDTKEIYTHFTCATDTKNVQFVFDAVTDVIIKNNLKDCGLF
In short: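 A drop in FITC polarization marked displacement of the FITC-tagged RGS12 GoLoco peptide (10 nM) from Gαi1 (50 nM). Compounds were incubated 10 min at room temperature in Tris pH 7.5 buffer containing 150 mM NaCl, 0.1 mM GDP and 0.05% NP40; unlabeled peptide titration served as control.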

[5] = target: Muscarinic acetylcholine receptor M1 (Rattus norvegicus) (UniProt P08482); test: qHTS Assay for Antagonists of Acetylcholine Muscarinic M1 Receptor: Measurement of IP-One Response (AID 944); further: nearly all actives have a fitted effect of over 75% in size
Chain of Muscarinic acetylcholine receptor M1 (Rattus norvegicus) (P08482 whole entry, looked up): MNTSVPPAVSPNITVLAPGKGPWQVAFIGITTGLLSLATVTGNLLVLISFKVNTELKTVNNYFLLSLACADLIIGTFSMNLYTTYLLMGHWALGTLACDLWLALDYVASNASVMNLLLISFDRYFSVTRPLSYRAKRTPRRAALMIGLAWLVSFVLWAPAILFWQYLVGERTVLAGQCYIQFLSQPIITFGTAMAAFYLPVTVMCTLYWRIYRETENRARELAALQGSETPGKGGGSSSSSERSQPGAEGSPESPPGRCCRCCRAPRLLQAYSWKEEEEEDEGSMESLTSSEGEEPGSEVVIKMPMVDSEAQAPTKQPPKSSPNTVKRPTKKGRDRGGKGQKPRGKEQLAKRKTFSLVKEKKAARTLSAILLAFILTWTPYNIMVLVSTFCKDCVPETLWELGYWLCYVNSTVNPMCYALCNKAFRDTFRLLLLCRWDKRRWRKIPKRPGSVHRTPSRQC
In short: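 Read-out: HTRF competition between d2-IP1 and Eu-cryptate anti-IP1 antibody, emission 620 and 665 nm. Stimulus was carbachol, EC80 (200 nM), for 30 min in M1-CHO cells (rat receptor), after 10 min compound pre-treatment.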

[6] = target: Pyruvate kinase (Leishmania mexicana) (UniProt Q27686); test: qHTS Validation Assay for Inhibitors of Leishmania Mexicana Pyruvate Kinase (AID 945)
Chain of Pyruvate kinase (Leishmania mexicana) (Q27686 2-499 E452W): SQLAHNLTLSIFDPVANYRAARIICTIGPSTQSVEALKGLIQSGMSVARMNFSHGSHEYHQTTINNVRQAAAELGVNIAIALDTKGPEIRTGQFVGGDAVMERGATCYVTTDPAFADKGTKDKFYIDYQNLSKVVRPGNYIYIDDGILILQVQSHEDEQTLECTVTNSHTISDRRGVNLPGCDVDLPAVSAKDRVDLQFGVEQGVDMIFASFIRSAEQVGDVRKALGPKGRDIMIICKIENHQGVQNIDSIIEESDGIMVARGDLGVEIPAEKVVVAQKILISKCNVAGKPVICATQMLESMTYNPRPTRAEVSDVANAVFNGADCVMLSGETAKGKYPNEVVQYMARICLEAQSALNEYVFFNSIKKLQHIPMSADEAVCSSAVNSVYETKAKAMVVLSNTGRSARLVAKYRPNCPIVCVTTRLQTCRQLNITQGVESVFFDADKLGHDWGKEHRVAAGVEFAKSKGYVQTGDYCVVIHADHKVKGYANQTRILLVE
In short: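 Substrate mix (0.5 mM PEP, 0.1 mM ADP, 7 mM MgCl2, 50 mM KCl, pH 7.2 imidazole) received compound by pin tool, then 0.2 nM LmPYK E451W. After 1 h at room temperature, PKLight was added and luminescence measured.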

[7] = target: Pyruvate kinase PKM (Homo sapiens) (UniProt P14618); test: qHTS Assay for Activators of Human Muscle Pyruvate Kinase (AID 954; active means well fitted curve in the direction sought with a large enough effect, not every such curve was filed as active)
Chain of Pyruvate kinase PKM (Homo sapiens) (P14618 whole entry, looked up): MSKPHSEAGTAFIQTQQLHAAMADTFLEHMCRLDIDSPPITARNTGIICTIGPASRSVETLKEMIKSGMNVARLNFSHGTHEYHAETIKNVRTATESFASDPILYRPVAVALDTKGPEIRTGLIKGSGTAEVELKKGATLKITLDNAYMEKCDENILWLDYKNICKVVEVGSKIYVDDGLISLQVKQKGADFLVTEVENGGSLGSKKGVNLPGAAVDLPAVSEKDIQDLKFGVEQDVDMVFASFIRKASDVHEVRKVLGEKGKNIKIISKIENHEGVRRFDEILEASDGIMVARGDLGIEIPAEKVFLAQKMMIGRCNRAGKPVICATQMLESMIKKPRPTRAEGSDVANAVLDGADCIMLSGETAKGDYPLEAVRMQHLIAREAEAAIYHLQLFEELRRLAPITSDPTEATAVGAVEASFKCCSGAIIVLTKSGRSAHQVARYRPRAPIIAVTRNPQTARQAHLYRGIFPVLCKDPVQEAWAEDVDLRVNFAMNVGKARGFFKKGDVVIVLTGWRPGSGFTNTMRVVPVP
In short: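 Compound pinned into substrate mix (0.5 mM PEP, 0.1 mM ADP), then 0.1 nM PKM2 added; 1 h, RT. Stop/detection luciferase reagent added, luminescence read. Normalized to no-inhibition and no-enzyme or reference-inhibitor controls.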

[8] = target: Alpha-galactosidase A (Homo sapiens) (UniProt P06280); test: Counterscreen for Glucocerebrosidase Inhibitors: qHTS Assay for Human alpha-Galactosidase at pH 4.5 (AID 992)
Chain of Alpha-galactosidase A (Homo sapiens) (P06280 whole entry, looked up): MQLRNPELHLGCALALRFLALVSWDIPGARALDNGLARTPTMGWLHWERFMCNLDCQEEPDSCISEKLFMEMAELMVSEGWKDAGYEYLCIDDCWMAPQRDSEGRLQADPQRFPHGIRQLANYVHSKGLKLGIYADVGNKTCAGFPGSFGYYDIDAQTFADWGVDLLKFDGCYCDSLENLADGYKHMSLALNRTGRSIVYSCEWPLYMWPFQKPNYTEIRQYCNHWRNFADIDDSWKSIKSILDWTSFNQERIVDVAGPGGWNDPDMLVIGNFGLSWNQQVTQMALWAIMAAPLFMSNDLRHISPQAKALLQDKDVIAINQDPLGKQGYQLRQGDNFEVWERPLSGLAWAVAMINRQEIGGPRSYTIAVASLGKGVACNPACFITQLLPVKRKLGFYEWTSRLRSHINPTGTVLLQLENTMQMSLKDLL
In short: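 Steps: enzyme (2 nM final), then compound across 0.7 nM to 77 uM, then 80 uM fluorogenic galactopyranoside substrate; incubate 20 min at room temperature; quench at pH 10; measure fluorescence at 365/440 nm.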

Measured: Potency

Cc1cc(/C=C\c2ccc3cc(N(C)C)ccc3[n+]2C)c(C)n1-c1ccccc1
active: [2] 15500 nM | [3] 30.9 nM | 7G8 398 nM | AA1029 1580 nM | CP260 355 nM | CP268 4050 nM | CP297 2280 nM | CP315 2030 nM | DIV14 2870 nM | DIV17 3610 nM | ICS 562 nM | JCK 3160 nM | TAB165 794 nM | W2 128 nM
inactive: [1]

NC(=NCc1ccc(Cl)c(Cl)c1)NC(=O)c1nc(Cl)c(N)nc1N
inactive: [4] | [5] | [6] | [7] | [8]
